# In PubChem BioAssay (NCI):
# About 83,000 compounds went through this panel and 20% of them were active in at least one assay; those are over-represented in the sample as a whole.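 Negative percent growth values reflect cell death: -40 means 40% of the cells present at the start died, and -100 means all died.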 Values without a mark were called inactive. Activity calls are given as the source filed them.
# Tested on: U251 CNS
# Experiment: NCI-60 one-dose screen, 48 h (100 = growth as untreated, 0 = no growth, -100 = all killed)
# Conditions: 10 µM unless noted
# Protocol: Growth inhibition of the U251 human tumor cell line is measured as a screen for anti-cancer activity. Cells are grown in 96 well plates and exposed to the test compound for 48 hours. Compounds are tested at a single concentration, which is 10^-5 M for most compounds. The reported endpoint is percent growth (GI% or GIPRCNT), where numbers from 0 - 100% represent growth inhibition, and numbers from -100% - 0 represent cell death. For example, a value of 40 represents 60% growth inhibition. A value of 0 means no net growth occurred over the course of the experiment. A value of -40 indicates 40% of cells at the beginning of the experiment died by the end of the experiment. A value of -100 means all cells are dead at the end of the experiment.
# NCI-60 Human Tumor Cell Lines Screen was performed using the standard one-dose NCI protocol, which is described in more detail at https://dtp.cancer.gov/discovery_development/nci-60/default.htm.
# Compounds with GIPRCNT values below 10 were considered active. Activity score was based on GIPRCNT using the following formula: […]
# Score is 0 for GIPRCNT values of 100 or above, 50 for GIPRCNT values of 0, and 100 for GIPRCNT values of -100.
row,Compound,growth
1,C#C[C@@]1(O)[C@@H](CO)O[C@@H](n2cc(C(F)(F)F)c3c(N)ncnc32)[C@@H]1O,6.37% (active)
2,O=C(/C=C/c1ccccc1)Oc1ccc(/C=C/c2cc(OC(=O)/C=C/c3ccccc3)cc(OC(=O)/C=C/c3ccccc3)c2)cc1,94.9%
3,O=c1c2ccccc2sc2c(NCCN3CCOCC3)nc3ccccc3c12,42.3%
4,O=C(O)c1cccc(S(=O)(=O)c2ccccc2)c1,108%
5,C#C[C@@]1(O)[C@@H](CO)O[C@@H](n2cc(Br)c3c(Cl)ccnc32)[C@@H]1O,70.9%
6,O=C1OC(=O)C2C3CC(c4ccccc43)C12 (stereo not given),97.4%
7,COc1ccc2c(c1)O/C(=C/c1ccc(OCC(=O)Nc3ccc(S(N)(=O)=O)cc3)cc1)C2=O,97.7%
8,CCCCOc1c(N)cccc1C(=O)OCCN(CC)CC,96.5%
9,C[C@H]1C=C(C[C@@H](O)CCCCCCCCCC[C@@H](O)[C@H]2CCC(=O)O2)C(=O)O1,99.5%
10,O=C(C[n+]1ccccc1Cl)c1ccc2c(c1)CCCC2,97.7%
11,CCOC(=O)c1noc2c1CCc1c-2cn(Cc2ccc(OC)cc2)c1-c1cc(OC)c(OC)c(OC)c1,18.4%
12,O=[N+]([O-])c1cccc(C(c2ccccc2)c2ccccc2)c1,90.9%
13,COc1ccc(CCNC=O)cc1OC,110%
14,CCN(CC)CCC(C(=O)O)(c1ccccc1)c1ccccc1,109%
15,CCCc1nn2c(CCC(=O)c3nc4ccc([N+](=O)[O-])cc4[nH]3)nnc2s1,108%
16,CO[C@H]1/C=C/C=C/C=C/C[C@H](OC(=O)[C@@H](C)NC(=O)C2CCCCC2)[C@H](C)[C@@H](O)/C(C)=C\CCC2=CC(=O)C=C(NC(=O)C1)C2=O,-19.6% (active)
17,O=C(NCCNc1nccc(-c2c(-c3cccc(O)c3)nc3sccn23)n1)c1cc(N2CCOCC2)cc(C(F)(F)F)c1,105%
18,O=c1cc(Cl)[nH]c(=O)[nH]1,97.5%
19,O=C1C(SCCO)=C(SCCO)C(=O)N1c1ccc(-c2ccccc2)cc1,60.2%
20,CN1CCN(Cn2nc(-c3cc(F)c(Cl)cc3Cl)n(/N=C/c3ccc(N(C)C)cc3)c2=S)CC1,95.2%

row,Compound,growth
1,COc1cc(NC(=O)C#Cc2ccccc2)c(OC)cc1Cl,39.5%
2,Nc1nc(-c2cc3c(cc2Cl)NC(=O)/C3=C/c2ccccc2)cs1,40.3%
3,COc1ccc(C(=O)NC(=O)Nc2ccc3c(c2)NC(=O)/C3=C\c2[nH]c(C)c(CCC(=O)O)c2C)c(F)c1,0.371% (active)
4,CCOC(=O)c1cnc2c(OC)ccc(OC)c2c1Cl,109%
5,C=C1C(=O)O[C@H]2[C@H]1CC/C(C(=O)NCCOCCOCC(=O)Nc1ccc(OC)c(C(N)=O)c1O)=C\CC[C@@]1(C)O[C@@H]21,89.8%
6,Cc1cc(NC(=O)c2cccc(C(F)(F)F)c2)ccc1-n1ccc2c(NC(=O)c3ccccc3)nccc21,95.7%
7,CCOC(=O)c1[nH]c(-c2ccc(Cl)cc2)cc1-c1cccnc1,20.8%
8,CCOC(=O)CSc1nnc(-c2cc3c([nH]c4ccccc43)c(-c3cccc(O)c3)n2)n1-c1ccc(C)cc1,54.9%
9,CN(C)c1ccc(/C=c2\s/c(=C\C(=O)C(C)(C)C)[nH]c2=O)cc1,94.1%
10,FC(F)(F)c1cccc([Si](F)(c2cccc(C(F)(F)F)c2)c2cccc(C(F)(F)F)c2)c1,72.1%
11,CN(CCNCc1ccccn1)CCNCc1ccccn1,11%
12,COc1ccc(/C=C/C(=O)c2ccc(NC(=O)CSc3nnc(-c4cc(OC)c(OC)c(OC)c4)o3)cc2)cc1,-90.1% (active)
13,CCCCCCCCCCCC(=O)OCCNC(=O)C[n+]1ccccc1,101%
14,O=C(O)c1ccc(-n2cc(/C=N/Nc3ccccc3F)c(-c3ccc(O)cc3)n2)cc1,86.9%
15,O=C1OC(N(Cc2ccc(Cl)cc2)c2ccccc2)c2ccccc21 (stereo not given),100%
16,COc1ccc(-c2nn(-c3ccc(NC(=O)c4cc(C(F)(F)F)cc(C(F)(F)F)c4)cc3)cc2-c2ccncc2)cc1Cl,52.7%
17,CC1CCc2cc(F)cc3c(=O)c(C(=O)O)cn1c23 (stereo not given),101%
18,O=C(Cn1c2ccccc2c2ccncc21)N/N=C/c1c[nH]c2ccccc12,19.7%
19,COC1OCC(OS(=O)(=O)c2ccc(C)cc2)C(OC(=O)c2ccccc2)C1OC(=O)c1ccccc1 (stereo not given),39.3%
20,C=C1C(=O)O[C@H]2[C@H]1CC/C(C(=O)Nc1ccc(OC)c(C(N)=O)c1O)=C\CC[C@@]1(C)O[C@@H]21,82.2%
